Screening results as filed in PubChem.
TGFb SMAD3 inh: qHTS for Inhibitors of TGF-b; HepG2 CAGA-GFP TGF-b/SMAD3 reporter, GFP fluorescence, 18 h; TGF-beta stimulated, 500 pg/mL final; Potency, µM (titrated, usually from 46.1 µM), for inactives: at the highest dose activity, negative = inhibition, actives largely listed as inhibitors; 1.2% of 410,000 active; AID 588855, 2011; further: potency means the concentration at half of the fitted maximal effect; on the % scale 0 is the no-effect control and ±100 the full control effect; nearly all actives have a fitted effect of over 65% in size
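First, reporter cells (HEPG2 CAGA-GFP) rested 2 h at 37 degrees C. Next, compounds were pinned in and TGF-beta added to 500 pg/mL final. After 18 h, GFP was imaged per cell and summed per well.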
TDP1 cell CPT: qHTS for Inhibitors of human tyrosyl-DNA phosphodiesterase 1 (TDP1): qHTS in cells in presence of CPT; chicken DT40 Tdp1-/-;hTDP1 cells + 20 nM CPT, ATP luminescence, 48 h; Potency, µM (top dose mostly 46.2 µM), inactives show at the top dose activity change, negative = growth inhibition, usual class: inhibitors; 12% of 420,000 active; further: potency means the concentration at half of the fitted maximal effect; on the % scale 0 is the no-effect control and ±100 the full control effect; nearly all actives have a fitted effect of over 55% in size
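Chicken DT40 Tdp1-/- cells complemented with human TDP1, 400 cells/well, exposed to compounds plus 20 nM camptothecin for at least 48 h at 37 C; viability read as ATP content by CellTiter-Glo luminescence.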
TDP1 cell noCPT: qHTS for Inhibitors of human tyrosyl-DNA phosphodiesterase 1 (TDP1): qHTS in cells in absence of CPT; 15% of 420,000 active; Potency, µM (titrated, usually from 46.2 µM), inactives show top-dose activity change, negative = growth inhibition, hits mostly inhibitors; DT40 Tdp1-/- hTDP1 cells, no CPT, ATP luminescence, 48 h; AID 686978, 2013; further: potency means the concentration at half of the fitted maximal effect; on the % scale 0 is the no-effect control and ±100 the full control effect; nearly all actives have a fitted effect of over 55% in size
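Growth of hTDP1-complemented DT40 Tdp1-knockout cells is measured by ATP luminescence after at least 48 hr compound exposure at 37 °C, with DMSO substituting for the 20 nM CPT used in the parallel screen.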
HepG2 tox: qHTS for Inhibitors of TGF-b: Cytotox Counterscreen. 0.76% of 410,000 active. HepG2 CAGA-GFP viability, ATP luminescence, 18 h. Potency, µM (titrated, usually from 46.1 µM), for the others: at the highest dose activity change, negative = cytotoxicity, most hits filed as cytotoxic; further: potency means the concentration at half of the fitted maximal effect
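HepG2 CAGA-GFP cells (1000/well, DMEM with 1% FBS) received compound, then TGF-beta at 500 pg/mL final, and were incubated 18 hours at 37 degrees C. Viability was read by CellTiter-Glo luminescence. Media-only wells were set as complete cell-killing and DMSO as no toxicity.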
TDP1 inh: qHTS Assay for Inhibitors of Tyrosyl-DNA Phosphodiesterase (TDP1); Tyrosyl-DNA phosphodiesterase 1 (Homo sapiens), Q9NUW8; Potency, µM (highest dose often 130 µM), for inactives: top-dose activity change, negative = inhibition, actives largely listed as inhibitors; 0.28% of 350,000 active; recombinant TDP1, AlphaScreen DNA substrate cleavage; further: potency means the concentration at half of the fitted maximal effect; on the % scale 0 is the no-effect control and ±100 the full control effect; nearly all actives have a fitted effect of over 40% in size
Target sequence (Q9NUW8 whole entry, looked up): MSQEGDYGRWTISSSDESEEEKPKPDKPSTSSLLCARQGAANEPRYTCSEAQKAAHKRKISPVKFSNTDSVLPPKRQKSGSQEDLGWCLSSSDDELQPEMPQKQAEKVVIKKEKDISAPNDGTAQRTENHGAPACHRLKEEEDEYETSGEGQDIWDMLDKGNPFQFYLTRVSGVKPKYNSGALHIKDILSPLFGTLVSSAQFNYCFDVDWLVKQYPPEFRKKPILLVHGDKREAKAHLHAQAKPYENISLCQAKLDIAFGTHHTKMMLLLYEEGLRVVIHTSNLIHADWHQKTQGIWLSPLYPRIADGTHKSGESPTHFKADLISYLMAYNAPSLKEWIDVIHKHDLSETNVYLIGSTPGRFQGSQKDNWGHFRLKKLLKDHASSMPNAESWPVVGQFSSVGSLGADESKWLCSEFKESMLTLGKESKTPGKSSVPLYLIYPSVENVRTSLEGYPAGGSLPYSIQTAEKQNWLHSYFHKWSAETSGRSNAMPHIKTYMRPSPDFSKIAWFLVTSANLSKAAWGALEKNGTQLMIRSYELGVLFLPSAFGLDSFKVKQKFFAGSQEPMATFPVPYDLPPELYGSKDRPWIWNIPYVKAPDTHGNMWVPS
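AlphaScreen read-out: signal falls as enzyme removes the 3' tyrosine-FITC from a 5'-biotinylated DNA oligo (15 nM, 5 min, RT). Enzyme was E. coli-made recombinant Tdp1 at 1 nM, exposed to compound for 15 min beforehand; beads 10 ug/ml, 10 min.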
IL1B secr inh: qHTS for Inhibitors of Inflammasome Signaling: IL-1-beta AlphaLISA Primary Screen. THP-1 LPS/ATP IL-1B secretion, AlphaLISA, 16 h; stronger effect = lower value. activity change, % at 57.5 µM. 4.7% of 360,000 active; in the data active means activity change below about -50%; inconclusive means mostly about -30% to -49%; further: on the % scale 0 is the no-effect control and ±100 the full control effect
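THP-1 cells pretreated 1 hr with compounds (up to 57.5 uM final), then stimulated with LPS (250 ng/mL final) plus ATP (1.25 mM final); secreted IL-1B measured by AlphaLISA after 16 hr, decreased signal indicating inhibition.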
An asterisk follows results filed as active; [ ] = remark or other dose. Hits are enriched below; roughly 18% of the tested compounds scored in any of these assays. Unless noted, the call rests on the fitted dose curve; in most records, active means well fitted curve in the direction sought with a large enough effect; inconclusive means small, poorly fitted or top-dose-only effect, or another doubt; inactive means no such curve, though single readings can be large; an effect the other way counts as inactive or inconclusive.

How did O=C(C[n+]1cc(-c2ccccc2)n2c1CCC2)Nc1nc(-c2ccc(F)cc2)cs1 do in these assays?
TGFb SMAD3 inh: -20.3%; TDP1 cell CPT: inconclusive; TDP1 cell noCPT: 16.4µM*; HepG2 tox: -10.3%; TDP1 inh: 5.3%; IL1B secr inh: 0.0

How did Cc1ccc(C(=O)OC/C(O)=C(\C#N)c2nc3ccccc3[nH]2)cc1S(=O)(=O)N1CCOCC1 do in these assays?
TGFb SMAD3 inh: -26.7%; TDP1 cell CPT: 5.8µM*; TDP1 cell noCPT: 7.31µM*; HepG2 tox: 0.5%; TDP1 inh: 5.6%; IL1B secr inh: 0.0

What do the screens show for `Cc1ccc(S(=O)(=O)CCSC(=N)N)cc1`?
TGFb SMAD3 inh: inconclusive; TDP1 cell CPT: inconclusive; TDP1 cell noCPT: 16.4µM*; HepG2 tox: -24.3%; TDP1 inh: 5.1%; IL1B secr inh: -114.5*

What do the screens show for `O=C(CCN1CCOCC1)NNC(=O)c1ccc([N+](=O)[O-])cc1[N+](=O)[O-]`?
TGFb SMAD3 inh: -2.4%; TDP1 cell CPT: inconclusive; TDP1 cell noCPT: -16.0%; HepG2 tox: 6.8%; TDP1 inh: 2.0%; IL1B secr inh: 13.0

What do the screens show for `N#Cc1ccc(C(=O)Nc2nc3ccccc3[nH]2)cc1`?
TGFb SMAD3 inh: -9.7%; TDP1 cell CPT: 4.4%; TDP1 cell noCPT: inconclusive; HepG2 tox: -25.0%; TDP1 inh: -10.1%; IL1B secr inh: -18.5

How did O=C(NC1CCCN(Cc2ccc(Cl)cc2)C1)c1cnc2ccccn2c1=O (stereo not drawn) do in these assays?
TGFb SMAD3 inh: inconclusive; TDP1 cell CPT: inconclusive; TDP1 cell noCPT: 18.4µM*; HepG2 tox: 4.5%; TDP1 inh: 5.0%[56.1 µM]; IL1B secr inh: 2.2

How did CN1CCN(c2ccc(-c3ccc4ccccc4n3)cc2)CC1 do in these assays?
TGFb SMAD3 inh: 0.3%; TDP1 cell CPT: inconclusive; TDP1 cell noCPT: 18.4µM*; HepG2 tox: -33.7%; TDP1 inh: -2.6%; IL1B secr inh: -65.3*

Results for COc1cc(Cl)ccc1OC1(C)CCN(Cc2ccc3ccccc3c2)C1 (stereo not drawn) ?
TGFb SMAD3 inh: inconclusive; TDP1 cell CPT: inconclusive; TDP1 cell noCPT: 23.1µM*; HepG2 tox: -31.3%; IL1B secr inh: 12.6

How did CN(C)CCCN(C(=O)c1ccc(Br)s1)c1nc2cc3c(cc2s1)OCCO3 do in these assays?
TGFb SMAD3 inh: 27.7%; TDP1 cell CPT: 29.1µM*; TDP1 cell noCPT: inconclusive; HepG2 tox: 0.0%; IL1B secr inh: -93.1*

How did COc1ccc(-c2onc(C)c2-c2cnn(-c3ccccc3)c2)c(O)c1C do in these assays?
TGFb SMAD3 inh: 7.9%; TDP1 cell CPT: inconclusive; TDP1 cell noCPT: inconclusive; HepG2 tox: -15.1%; TDP1 inh: 2.7%; IL1B secr inh: 8.9

What do the screens show for `CN(C)c1ccc(/C=C/c2nc3ccccc3o2)cc1`?
TGFb SMAD3 inh: 1.6%; TDP1 cell CPT: 8.7%; TDP1 cell noCPT: inconclusive; HepG2 tox: -24.1%

What do the screens show for `Cc1cc[n+](-c2[nH]c(=O)sc2/C=N/N=C(\[O-])c2ccccc2)cc1C`?
TGFb SMAD3 inh: -0.3%; TDP1 cell CPT: 17.4%; TDP1 cell noCPT: -0.8%; HepG2 tox: -1.8%; TDP1 inh: 39.8µM*; IL1B secr inh: 21.7

Results for O=C(COc1ccc2oc(-c3ccco3)cc(=O)c2c1)N1CCCCC1 ?
TGFb SMAD3 inh: 6.0%; TDP1 cell CPT: inconclusive; TDP1 cell noCPT: -17.9%; HepG2 tox: -1.5%; TDP1 inh: 56.2µM*; IL1B secr inh: -18.2

Results for CN(CCCNC(=O)c1ccc(/C=N/O)nc1)CCCN(C)Cc1ccccc1 ?
TGFb SMAD3 inh: -4.4%; TDP1 cell CPT: inconclusive; TDP1 cell noCPT: 23.1µM*; HepG2 tox: -29.6%; TDP1 inh: 5.8%; IL1B secr inh: -11.6

What do the screens show for `CCOCCn1c(CN2CCN(c3ccccc3)CC2)nc2c1c(=O)n(C)c(=O)n2C`?
TGFb SMAD3 inh: inconclusive; TDP1 cell CPT: 16.4µM*; TDP1 cell noCPT: 16.4µM*; HepG2 tox: 11.0%; IL1B secr inh: 15.6

Results for c1ccc2c(c1)OCC(CNCC1COc3ccccc3O1)O2 (stereo not drawn) ?
TGFb SMAD3 inh: 5.4%; TDP1 cell CPT: -8.5%; TDP1 cell noCPT: -0.1%; HepG2 tox: -11.8%; IL1B secr inh: 30.3
